PubChem BioAssay

Each compound was assayed against Epidermal growth factor receptor (Homo sapiens) (UniProt P00533) (assay: compounds binding epidermal growth factor receptor – biochemical, small-molecule microarray, 635 nm fluorescence, primary screen (AID 1104;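 also: score merges 667 nm emission intensity with spot signal to noise over triplicate slides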)). Conditions: EGFR binding, higher = more signal.
Chain of Epidermal growth factor receptor (Homo sapiens) (P00533 whole entry, looked up): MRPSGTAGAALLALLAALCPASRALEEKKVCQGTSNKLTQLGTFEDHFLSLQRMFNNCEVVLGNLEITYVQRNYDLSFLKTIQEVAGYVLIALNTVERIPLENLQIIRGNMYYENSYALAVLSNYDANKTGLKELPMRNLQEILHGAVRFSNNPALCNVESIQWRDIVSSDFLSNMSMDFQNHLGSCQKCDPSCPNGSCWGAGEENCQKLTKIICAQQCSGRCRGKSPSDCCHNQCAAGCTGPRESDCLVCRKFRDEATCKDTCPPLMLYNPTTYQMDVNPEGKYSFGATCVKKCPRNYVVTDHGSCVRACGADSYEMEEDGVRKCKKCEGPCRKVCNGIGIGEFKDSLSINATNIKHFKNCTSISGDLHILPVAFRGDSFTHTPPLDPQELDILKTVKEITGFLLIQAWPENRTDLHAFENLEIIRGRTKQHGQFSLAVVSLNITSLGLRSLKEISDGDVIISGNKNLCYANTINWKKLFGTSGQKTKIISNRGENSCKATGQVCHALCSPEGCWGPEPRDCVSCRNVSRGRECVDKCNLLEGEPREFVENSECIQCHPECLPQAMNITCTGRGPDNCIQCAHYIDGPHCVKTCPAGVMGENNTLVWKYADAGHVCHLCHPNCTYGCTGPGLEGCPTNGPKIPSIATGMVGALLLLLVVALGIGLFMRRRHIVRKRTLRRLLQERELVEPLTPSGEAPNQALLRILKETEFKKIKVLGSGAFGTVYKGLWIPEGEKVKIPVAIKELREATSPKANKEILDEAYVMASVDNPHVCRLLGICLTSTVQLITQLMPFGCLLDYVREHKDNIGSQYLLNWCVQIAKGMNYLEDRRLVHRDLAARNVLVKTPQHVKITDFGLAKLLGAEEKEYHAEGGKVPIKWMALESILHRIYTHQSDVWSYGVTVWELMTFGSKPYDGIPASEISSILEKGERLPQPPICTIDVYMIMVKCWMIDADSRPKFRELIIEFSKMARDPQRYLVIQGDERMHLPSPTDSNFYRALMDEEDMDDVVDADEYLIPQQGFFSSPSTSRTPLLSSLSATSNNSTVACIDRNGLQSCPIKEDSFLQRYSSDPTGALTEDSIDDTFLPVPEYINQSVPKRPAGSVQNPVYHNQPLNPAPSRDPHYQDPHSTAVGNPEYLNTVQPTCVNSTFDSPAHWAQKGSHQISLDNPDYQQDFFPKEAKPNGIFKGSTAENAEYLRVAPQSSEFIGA

Row | Compound | composite z-score
1 | O=C1C2C=CC(C(O)Cc3ccccc3)N(Nc3ccc([N+](=O)[O-])cc3)C2C(=O)N1c1ccccc1 (stereo unspecified) | 0.277
2 | CC(C)C[C@@H]1NC(=O)[C@H](CC(C)C)NC(=O)[C@@]23C(=O)N[C@@H](Cc4ccccc4)C2[C@H](C)[C@@]2(C)O[C@H]2C3/C=C/CC/C=C/CNC1=O (stereo partly specified) | 0.543
3 | COC(=O)[C@@]1(Cc2ccccc2CN=[N+]=[N-])N=C(c2ccc(OCCCO)cc2)O[C@H]1c1ccccc1N=[N+]=[N-] | -0.0185
4 | CCOC(=O)C[C@H]1[C@H](OC(=O)Cc2ccc3c(c2)OCO3)[C@@H](NC(=O)c2ccc3ccccc3c2)c2cc(OCCCO)ccc2N1C(=O)Cc1ccc(OC)cc1 | 0.373
5 | C[N+](C)(C)CCCCNC(=O)[C@H]1C[C@H]2C(=O)NCC(=O)N2[C@H]1c1cccc(OCCO)c1 | 1.09
6 | C=C(/C(=C/C[C@@H](OC(=O)c1ccncc1)c1ccc(CO)o1)c1cnc2ccccc2c1)C(C)C | 0.623
7 | CCCNC(=O)[C@@]1(Sc2ccc(C)cc2)CC(=O)N(Cc2ccccc2Cl)[C@@H]1c1ccc(CO)cc1 | 0.566
8 | COC(=O)Cn1c(C(=O)N2CCCC2)cc2c1C[C@H]1CN(C(=O)c3ccccc3)[C@@](Cc3ccccc3)(C(=O)OC)[C@@H]21 | -0.282
9 | NC(=O)NCC#Cc1ccc2c(c1)[C@]1(C(=O)N2)[C@H](C(=O)N2CCCCCCC2)[C@H]2C(=O)O[C@H](c3ccccc3)[C@H](c3ccccc3)N2[C@@H]1c1ccccc1OCCO | 1.7
10 | Cc1ccc(S[C@]2(C(=O)NCCCN(C)C)CC(=O)N(C3CCCCC3)[C@@H]2c2ccc(CO)cc2I)cc1 | -1
11 | CCN1C(C)=C(C(=O)OC)[C@@H](c2ccccc2)N2C(=O)[C@@]3(C(=O)OC)O[C@@]12[C@@H]1C(=O)N(C)C(=O)[C@@H]13 | 0.471
12 | CO[C@H]1COC(=O)[C@H](C)NC(=O)CC=C[C@@H](C)[C@H](NS(=O)(=O)c2ccc(C)cc2)COC(=O)CC=C[C@@H]1C | 0.778
13 | Cc1ccc(S(=O)(=O)N[C@H]2COC(=O)CC=C[C@H](C)COC(=O)N[C@@H](C)C(=O)CC=C[C@@H]2C)cc1 | 0.831
14 | CN1C2C=C(c3ccc(CO)cc3)C(C3C(=O)N(C(N)=O)C(=O)C32)C1c1cccs1 (stereo unspecified) | 0.136
15 | CCCC=C(CCC)[C@@H](NS(=O)(=O)c1ccc(C(F)(F)F)cc1)c1ccc(-c2ccccc2)cc1 | 0.201
16 | CO[C@H]1COC(=O)[C@@H](C)NC(=O)CC=C[C@@H](C)[C@H](OC)COC(=O)CC=C[C@@H]1C | -0.805
17 | C=CCC(OC(C)=O)[C@@H]1[C@@H](N(Cc2cc3ccccc3o2)C(=O)Cc2ccc(F)cc2)c2cc(OCCCO)ccc2N1C(=O)c1ccc(-c2ccccc2)cc1 (stereo partly specified) | -0.162
18 | Cc1ccc(N2C(=O)c3ccccc3[C@@H](C(=O)NCc3ccccc3)[C@@H]2c2ccc(CO)cc2)nc1 | -0.446

Row | Compound | composite z-score
19 | CCCC[C@@H]1C[C@H]1[C@@H](NC(=O)c1ccccc1)c1ccccc1C(F)(F)F | -0.279
20 | CN1C(=O)C2C=CC(C(O)c3ccc(N(C)C)cc3)N(Nc3ccc([N+](=O)[O-])cc3[N+](=O)[O-])C2C1=O (stereo unspecified) | 0.737
21 | O=C1C2C=CC(C(O)C#Cc3ccccc3)N(Nc3ccccc3)C2C(=O)N1c1ccccc1 (stereo unspecified) | -0.512
22 | Cc1ccc(S[C@]2(C(=O)NCCN3CCOCC3)CC(=O)N(C3Cc4ccccc4C3)[C@@H]2c2ccc(CO)cc2I)cc1 | -1.65
23 | O=C1O[C@@H](c2ccccc2)[C@@H](c2ccccc2)N2[C@@H](c3ccc(O)cc3)[C@]3(C(=O)Nc4ccccc43)[C@@H](C(=O)N3CCN(c4ncccn4)CC3)[C@H]12 | -0.366
24 | C=CC[C@]1(C(=O)NCC(O)CO)N=C(c2ccc(OCCCO)cc2)O[C@H]1c1ccccc1 (stereo partly specified) | -1.48
25 | CC[C@@H]1C=C(C(=O)O)[C@H](c2ccccc2)N1S(=O)(=O)c1ccc([N+](=O)[O-])cc1 | -0.314
26 | CN1CCC(CCCO)=CC1C1CC1 (stereo unspecified) | 0.0647
27 | C=CC[C@]1(C(=O)N2CCCCC2)N=C(c2ccc(OCCCO)cc2)O[C@H]1c1ccccc1N=[N+]=[N-] | 0.292
28 | COc1cccc([C@@H]2[C@@H](C)CC[C@H]3C(=O)N4[C@H](c5cccc(OC)c5)[C@@H](C)CC[C@H]4C(=O)N23)c1 | 0.518
29 | COCCOC(=O)N1C(=O)[C@@]2(c3cc(C#CC4=CCCCC4)ccc31)[C@H](c1ccc(O)cc1)N1[C@H](c3ccccc3)[C@H](c3ccccc3)OC(=O)[C@H]1[C@@H]2C(=O)N1CCCCCCC1 | 0.405
30 | C=CCC(OC(C)=O)[C@@H]1[C@@H](N(Cc2cccc3ccccc23)C(=O)c2ccc(C)cc2)c2cc(OCCCO)ccc2N1C(=O)c1ccc(-c2ccccc2)cc1 (stereo partly specified) | 0.0513
31 | C=CCN1C(=O)[C@]2(O[C@H](CCn3cc(CCO)nn3)[C@@H]([Si](C)(C)c3ccc(OC)cc3)[C@@H]2C)c2cc(NC(=O)c3ccc(OC)cc3)ccc21 | 0.384
32 | CC(=O)NCCCC[C@@H]1NC(=O)[C@@H]2C[C@H](C(=O)NCCCCCCN(C)C)[C@H](c3ccc(O)cc3)N2C1=O | 1.31
33 | CO[C@@H]1COC(=O)[C@H](COCc2ccccc2)NC(=O)CC=C[C@@H](C)[C@H](OC)COC(=O)[C@H](COCc2ccccc2)NC(=O)CC=C[C@H]1C | 0.48
34 | COCCOC(=O)N1C(=O)[C@@]2(c3ccccc31)[C@H](C(=O)N1CCc3cc(OC)c(OC)cc3C1)[C@H]1C(=O)O[C@H](c3ccccc3)[C@H](c3ccccc3)N1[C@@H]2c1ccccc1OCCO | 0.329
35 | C=C(CCCC)/C(=C/C[C@@H](OC(=O)c1ccncc1)c1cccc(OCCO)c1)c1cc(C(=O)OC)ccc1OC | 0.53
36 | C#CCCCON=C1C[C@@H](O)[C@@H](O)[C@@H]2[C@@H]3C(=O)N(Cc4ccc5c(c4)OCO5)C(=O)[C@@H]3CC[C@@H]12 | 0.336
